# Laboratory results taken from the supplement of paper PMC6555819.
# Tests used:
# Experiment in all cases: PBM binding z-score (relative to random genomic background probes); higher = stronger binding; sequences stand for … in GC…GCGATTGACAGCGTAGAATGAAGG
# [1] = test system: RARb homodimer (NR concentration 270 nM)
# Method in brief: (§1)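 Custom Agilent 4×180K protein-binding microarrays carried double-stranded probes. Their 34-nt variable regions held direct-repeat seeds, single-nucleotide variants, half-site ablations and random human genomic background sequences. Arrays were incubated 1 h with ligand-free nuclear receptor dimers in PBS pH 7.4, 2% milk, 0.02% Triton X-100, 1 mM DTT, 0.2 mg/mL BSA and 0.4 mg/ml salmon testes DNA. Antibodies against each partner (one per run) detected binding, and scanned fluorescence was regression-normalized. Binding z-scores use random background probes as reference.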
# [2] = test system: RARg:RXRa (NR concentration 270 nM, RXRa partner concentration 90 nM)
# Method in brief: as §1
# [3] = test system: RARg homodimer (NR concentration 270 nM)
# Method in brief: as §1
# [4] = test system: RXRa DBDmut IVT, anti-RXR (DBD mutation: RXRa K156A/R161A, NR concentration 90 nM)
# Method in brief: as §1
# [5] = test system: RXRa homodimer (NR concentration 180 nM)
# Method in brief: as §1
# [6] = test system: THRa:RXRa (NR concentration 90 nM, RXRa partner concentration 90 nM)
# Method in brief: as §1
# [7] = test system: THRa homodimer (NR concentration 90 nM)
# Method in brief: as §1
# [8] = test system: VDR homodimer (NR concentration 270 nM)
# Method in brief: as §1
Sequence,PBM binding z-score [1],PBM binding z-score [2],PBM binding z-score [3],PBM binding z-score [4],PBM binding z-score [5],PBM binding z-score [6],PBM binding z-score [7],PBM binding z-score [8]
CCTCGGAGGAAAACAGGAGGTCAGAGCTGCCAGA,2.81,1.32,1.3,-0.428,1.63,2.06,0.595,0.405
AGTCAAAGTTCAGGACGGGGTAACGTAAAGCACG,3.27,5.09,4.51,2.98,3.43,3.8,1.55,2.58
CAAACTAGGTCAAGAAGTCAAAGTCCGCTTCCCG,3.2,4.44,4.23,1.32,2.97,2.65,0.74,0.478
TCAGATAGGTAAAAGGTGAAAGTCGGTGTGGTAA,2.19,1.89,0.855,1.85,3.06,1.76,0.528,0.262
AGTATTAGTTGACTTAGGGCAACCGATACGACGC,1.29,0.595,1.02,0.0389,0.49,1.53,0.518,0.538
TCTTGTAGATCAAAGGTTTAGAAAGCCGAAGCCT,-0.342,-0.312,-0.404,0.516,0.291,-0.356,-0.747,0.0902
AGTCAACGTTCAGGACGAGGTAACGTAAAGCACG,-0.0275,0.297,0.412,-0.658,0.0619,2.08,1.42,-0.0352
